# Out of some 400,000 compounds screened, about 1,900 (0.47%) were called active. Roughly 14% stayed inconclusive and do not appear here. How the calls were made is not given here. Shown is part of a subset that was picked to be rich in actives.
# Target: Ataxin-2 (Homo sapiens) (UniProt Q99700)
# Experiment: qHTS for Inhibitors of ATXN expression.
# Format: functional
# Sequence of Ataxin-2 (Homo sapiens) (Q99700 whole entry): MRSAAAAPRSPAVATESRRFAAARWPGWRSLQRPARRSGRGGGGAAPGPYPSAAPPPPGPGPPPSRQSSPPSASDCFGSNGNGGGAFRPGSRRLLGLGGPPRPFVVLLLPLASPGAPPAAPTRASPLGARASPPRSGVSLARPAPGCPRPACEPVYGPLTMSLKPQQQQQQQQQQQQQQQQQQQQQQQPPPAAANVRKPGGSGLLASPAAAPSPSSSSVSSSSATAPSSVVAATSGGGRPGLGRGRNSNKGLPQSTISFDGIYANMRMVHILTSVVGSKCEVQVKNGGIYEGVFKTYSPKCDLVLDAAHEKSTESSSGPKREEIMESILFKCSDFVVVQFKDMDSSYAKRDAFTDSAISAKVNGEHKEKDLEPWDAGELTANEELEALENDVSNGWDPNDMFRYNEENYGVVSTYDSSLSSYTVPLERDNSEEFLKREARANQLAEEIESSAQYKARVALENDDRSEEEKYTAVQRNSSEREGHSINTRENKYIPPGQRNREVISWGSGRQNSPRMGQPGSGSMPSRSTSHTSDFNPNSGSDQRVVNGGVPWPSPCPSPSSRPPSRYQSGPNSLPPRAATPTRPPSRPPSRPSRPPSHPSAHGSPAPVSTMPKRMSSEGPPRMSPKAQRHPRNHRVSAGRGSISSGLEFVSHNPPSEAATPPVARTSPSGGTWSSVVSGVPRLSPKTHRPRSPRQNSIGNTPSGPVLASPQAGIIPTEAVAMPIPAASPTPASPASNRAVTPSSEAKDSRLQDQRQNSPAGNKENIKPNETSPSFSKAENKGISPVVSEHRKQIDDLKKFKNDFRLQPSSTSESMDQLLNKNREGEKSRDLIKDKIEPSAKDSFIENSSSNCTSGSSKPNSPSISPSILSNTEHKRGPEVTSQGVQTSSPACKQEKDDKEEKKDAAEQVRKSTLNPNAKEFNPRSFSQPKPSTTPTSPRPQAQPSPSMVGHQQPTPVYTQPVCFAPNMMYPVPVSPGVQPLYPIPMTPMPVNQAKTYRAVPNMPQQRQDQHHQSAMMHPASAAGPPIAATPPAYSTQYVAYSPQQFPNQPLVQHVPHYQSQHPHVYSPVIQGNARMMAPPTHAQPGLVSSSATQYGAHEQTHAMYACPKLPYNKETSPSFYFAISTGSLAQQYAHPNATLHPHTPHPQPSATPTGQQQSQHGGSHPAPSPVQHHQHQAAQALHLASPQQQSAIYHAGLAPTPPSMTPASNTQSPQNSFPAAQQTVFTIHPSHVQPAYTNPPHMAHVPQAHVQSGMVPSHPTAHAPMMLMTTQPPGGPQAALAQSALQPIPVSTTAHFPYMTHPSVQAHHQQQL
row,SMILES,Potency
1,Nc1ccc2c3c(cccc13)-c1ccccc1-2,inactive
2,CCCNC(=O)c1c(N)n(CC2CCCO2)c2nc3ccccc3nc12 (stereo not given),inactive
3,C[n+]1c2cc(N)ccc2cc2ccc(N)cc21,inactive
4,Cc1cc(C)cc(N2C(=O)NC(=O)/C(=C\c3cc(C)n(C)c3C)C2=O)c1,inactive
5,CCCC[C@@H](C)C[C@@H](C)C(=O)N(C)[C@@H](CC(C)C)C(=O)N[C@H](C(=O)N(C)[C@H](C(=O)N1C[C@@H](O)C[C@H]1C(=O)N1C(=O)C=C[C@@H]1C)C(C)C)C(C)OC(C)=O (stereo not given in full),10 µM (active)
6,COCCCNC(=O)c1c(NC(=O)c2ccccc2Cl)n(Cc2ccccc2)c2nc3ccccc3nc12,inactive
7,C=C1C(=O)O[C@@H]2C[C@@H](C)[C@@H]3C=CC(=O)[C@@]3(C)[C@@H](O)[C@H]12,20 µM (active)
8,COCCOC(=O)c1c(N)n(Cc2ccco2)c2nc3ccccc3nc12,inactive
9,COc1ccc2c3c([nH]c2c1)C(C)=NCC3,inactive
10,CCOC(=O)[C@]12Cc3ccccc3[C@H]1N(C(C)C)C(=O)c1ccccc12,22.4 µM (active)
11,COC(=O)C1=C(c2cccc(OCc3ccccc3)c2)C[C@@H]2CC[C@H]1N2C(=O)NC1CCN(Cc2ccccc2)CC1,22.4 µM (active)
12,Cc1cc(/C=C2\C(=O)NC(=O)N(Cc3ccccc3Cl)C2=O)c(C)n1-c1ccc(C(=O)O)cc1,inactive
13,Cn1c(=O)c2c(nc(NN/C=C3/C(=O)NC(=S)N(C4CCCCC4)C3=O)n2C)n(C)c1=O,inactive
14,C=CCc1ccccc1OCCn1c(C2CC(=O)N(Cc3ccc(F)cc3)C2)nc2ccccc21 (stereo not given),39.8 µM (active)
15,NS(=O)(=O)c1ccc(NC=C2C(=O)N(C3CCCCC3)C(=O)N(C3CCCCC3)C2=O)cc1,39.8 µM (active)
16,Nc1c(C(=O)NCCN2CCOCC2)c2nc3ccccc3nc2n1Cc1ccco1,inactive
17,CC(C)Sc1nc2[nH]cnc(N)c-2n1,inactive
18,CCOc1ccc2nc(NN=C3C(=O)NC(=S)NC3=O)sc2c1,15 µM (active)
19,C=C(C=O)CC1CC(O)[C@]2(C)OC3CC4OC5C[C@]6(C)O[C@]7(C)CCC8OC9C[C@]%10(C)OC%11C(C)=CC(=O)OC%11CC%10OC9C[C@@H](C)C8OC7CC6O[C@]5(C)CC5OC5C4OC3CC2O1 (stereo not given in full),1.26 µM (active)
20,C/C(=C\c1ccc(N(C)C)cc1)[N+](=O)[O-],22.4 µM (active)

row,SMILES,Potency
1,O=C(COc1ccccc1)N1CCN(CCN2C(=O)c3cccc4cccc(c34)C2=O)CC1,inactive
2,Oc1nc2ccccc2n1C1CCN(C(CCc2ccccc2)c2nnnn2-c2ccc3c(c2)OCCO3)CC1 (stereo not given),39.8 µM (active)
3,C=C1C(=O)O[C@@H]2C[C@@H](C)[C@@H]3C=CC(=O)[C@@]3(C)[C@@H](OC(=O)CC(=O)O[C@H]3[C@@H]4C(=C)C(=O)O[C@@H]4C[C@@H](C)[C@@H]4C=CC(=O)[C@]43C)[C@H]12,0.562 µM (active)
4,CCCN=C1C(=O)C2=C(C(O)=C1C)N1CC3NC3[C@@]1(OC)C2COC(N)=O (stereo not given in full),inactive
5,Cc1oc(-c2ccccc2Cl)nc1CN1C(=O)CN=C(c2ccccc2)c2cc(Cl)ccc21,44.7 µM (active)
6,CC1=CC2/C=C(\C)CCC(O)C(O)/C=C/C(=O)C23C(=O)NC(CC(C)C)C3C1C (stereo not given),3.77 µM (active)
7,C[C@H]1CC[C@@H]2[C@@H](C)[C@H]3[C@H](C[C@H]4[C@@H]5CC=C6C[C@@H](O[C@@H]7O[C@H](CO)[C@H](O)[C@H](O[C@@H]8O[C@H](CO)[C@@H](O)[C@H](O)[C@H]8O)[C@H]7O[C@@H]7O[C@@H](C)[C@H](O)[C@@H](O)[C@H]7O)CC[C@]6(C)[C@H]5CC[C@]34C)N2C1,22.4 µM (active)
8,O=C1NC(=S)NC(=O)C1=NNc1ccc2c(c1)OCCO2,44.7 µM (active)
9,CN1CCc2cc3c(cc2[C@@H]1O)OCO3,inactive
10,COc1cccc(C(c2nnnn2-c2ccc3c(c2)OCCO3)N2CCC3(CC2)C(=O)NCN3c2ccccc2)c1OC (stereo not given),39.8 µM (active)
11,C[C@@H]1O[C@H](O[C@H]2C[C@@H](O)[C@@]3(CO)[C@H]4[C@@H](O)C[C@]5(C)[C@@H](C6=CC(=O)OC6)CC[C@]5(O)[C@H]4CC[C@]3(O)C2)[C@@H](O)[C@H](O)[C@@H]1O,0.0891 µM (active)
12,CCCCCn1c(=O)c(C(=O)NCc2ccccc2Cl)c(O)c2ccccc21,inactive
13,O=C(NCc1ccccc1)c1cccn(Cc2cccc(Cl)c2)c1=O,inactive
14,CCOC(=O)[C@]12Cc3ccccc3[C@H]1N(C(C)C)C(=O)c1cc(OC)ccc12,17.8 µM (active)
15,CN(C)c1ccc(/C=C/C=C2/C(=O)NC(=O)N(c3ccccc3)C2=O)cc1,15 µM (active)
16,CCOc1ccc(NS(=O)(=O)c2ccc(Cl)c(NN=C3C(=O)NC(=S)NC3=O)c2)cc1Br,28.2 µM (active)
17,CCCCn1nnnc1C(c1cccs1)N1CCC2(CC1)C(=O)NCN2c1ccccc1 (stereo not given),31.6 µM (active)
18,O=C(Nc1c(Cl)cccc1Cl)Oc1cccc2cccnc12,inactive
19,CC[C@@]1(O)C(=O)OCc2c1cc1n(c2=O)Cc2cc3c(NC(=O)CN)cccc3nc2-1,inactive
20,CCC(C(=O)Nc1ccc(Cl)cc1)N1CCCC1=O (stereo not given),inactive
